# Most compounds without a hit are left out; they make up all but 6.5% or so of the library.
# Marburg entry inh – qHTS for inhibitors of binding or entry into cells for Marburg Virus. Marburg virus pseudotyped entry inhibition, cell reporter. Potency, µM (titrated, usually from 37.8 µM), most hits filed as inhibitors. actives 1.8% (n = 300,000). AID 540276, 2011; calls by dose curve; tested in HEK293 cells
# HCMV antiviral – qHTS Assay for inhibitors of the human cytomegalovirus (HCMV); activity change, negative = inhibition, % at 57.5 µM; actives 4.5% (n = 410,000); HFF cells, HCMV-luciferase reporter, 72 h; stronger effect = lower value; in the data active means activity change below about -60%; inconclusive means no clear call, values can overlap the other calls; inactive means above about -39%
#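 Cell-based, HFFs, 1000 cells/well, 16 h 37C; cpds in DMSO + HCMV-luc, MOI 1 PFU/cell; 72 h 37C; OneGlo luminescence after 5 min RT; norm. to buffer vs Salinomycin 10uM.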
# Vaccinia Venus – qHTS for Stage-Specific Inhibitors of Vaccinia Orthopoxvirus: Venus Reporter Primary qHTS. actives 0.46% (n = 330,000). AID 720580, 2013. Vaccinia virus Venus reporter expression, fluorescence. Potency, µM (highest dose often 36.5 µM), most hits filed as inhibitors; calls by dose curve; tested in A549 cells; further: nearly all actives have a fitted effect of over 30% in size
# FMDV inh – High Throughput Screening for Foot and Mouth Disease Virus Antivirals. FMDV antiviral cell-based qHTS. Potency, µM (doses to about 57.9 µM), most hits filed as inhibitors. actives 1.2% (n = 410,000); calls by dose curve; tested in HEK293T cells; further: read-out not given here; nearly all actives have a fitted effect of over 45% in size
# VACV mCherry inh – qHTS for Stage-Specific Inhibitors of Vaccinia Orthopoxvirus: mCherry Reporter Primary qHTS; Vaccinia virus mCherry reporter infection, fluorescence; Potency, µM (top dose mostly 36.5 µM), hits mostly inhibitors; actives 0.63% (n = 310,000); calls by dose curve; tested in A549 cells; further: nearly all actives have a fitted effect of over 35% in size
# Lassa entry inh – qHTS for Inhibitors of binding or entry into cells for Lassa Virus; AID 540256, 2011; Lassa virus pseudotype entry inhibition, cell reporter; actives 1.2% (n = 300,000); Potency, µM (doses to about 37.9 µM), most hits filed as inhibitors; calls by dose curve; tested in HEK293 cells; further: nearly all actives have a fitted effect of over 50% in size
# Numbers stand for hits; – = inactive; ? = inconclusive; · = no result given; ! = a repeat was not active; [ ] = dose if it differs, or a comment.
SMILES,Marburg entry inh,HCMV antiviral,Vaccinia Venus,FMDV inh,VACV mCherry inh,Lassa entry inh
Cc1ccc2nc(-c3ccccn3)c(N)n2c1,·,–,–,14µM,–,·
CC1CCC(NC(=O)C2c3ccccc3C(=O)N2Cc2cccs2)CC1 (centres undefined),–,–,–,–,–,3.5µM
Cc1ccc(CNC(=O)Cn2cc3c(n2)-c2c(oc(C(=O)N4CCOCC4)c2C)CC3)cc1,·,?,–,?,–,–
CC(C)n1cc(NC(=O)COc2ccccc2Cl)cn1,–,-61,–,–,–,–
FC(F)(F)c1cccc(N2CCN(c3ncnc4c3nc3n4CCCC3)CC2)c1,·,-73,–[7.34 µM],20µM,–[7.34 µM],–
CCOC(=O)C1=C(C)NC(C)=C(C(=O)OCC)C1C(=O)OCC(=O)N1c2ccccc2CC1C (centres undefined),13µM!,–,–,–,–,?
COC(=O)c1cc(CNC(=O)c2cnsn2)cc(NC(=O)c2ccccc2OC)c1,·,·,–,–,–,·
O=C(CCCN1C(=O)/C(=C/c2ccccc2Cl)SC1=S)NNC(=O)c1ccc(Cl)cc1,·,-75,–,7.9µM,–,·
Cc1ccccc1NC(=O)c1c(C)oc2ccc(O)c(CN3CCCC(C)C3)c12 (centres undefined),?,–,–,–,–,?
CC(NC(=O)CSc1ncn[nH]1)c1ccc(Cl)cc1Cl (centres undefined),–,-61,–,–,–,–
Cc1ccc(-n2nc3c(=O)n(CC(=O)NCCc4ccccc4C)nc(C)c3c2C)cc1,?,-73,?,?,?,–
CN1N=C(C(F)(F)F)CC1=O,–,–,–,–,–,–
COC(=O)c1ccccc1NC(=S)N(Cc1ccc2c(c1)OCO2)Cc1cc2ccc(C)cc2[nH]c1=O,?,?,–,–,–,–
O=C1c2ccccc2NC(c2ccc(-c3ccc(Br)cc3)o2)N1O (centres undefined),?,-72.4,·,–,·,–
C[C@H](NC(=O)OC(C)(C)C)c1nnc(SCc2ccc(Cl)cc2Cl)o1,?,–,–,–,–,?
CCOc1ccc(CCN2C(=O)C(=O)N([C@@H](Cc3ccccc3)CN3CCC[C@H]3CN3C(=O)C(=O)NC[C@@H]3Cc3ccccc3)C[C@@H]2Cc2ccccc2)cc1,·,-65,?,?,?,·
c1ccc(CSc2nnc(C3CCNCC3)o2)cc1,–,–,–,–,–,–
O=C(O)/C=C/c1ccc2ccccc2c1,·,·,–,·,–,·
CCOC(=O)c1ccc(N2C(=O)c3n[nH]c(-c4cccs4)c3C2c2ccc(OCC)cc2)cc1 (centres undefined),13µM,-105,?,–,?,?
Cc1ccc(S(=O)(=O)N(CC(=O)Nc2cccnc2)c2cc(Cl)ccc2C)cc1,·,?,–,–,–,–
COc1ccc(N2CCN(C3CCCN(S(=O)(=O)c4ccc(C)cc4C)C3)CC2)cc1 (centres undefined),·,-73,·,–,·,·
COC(=O)c1[nH]c2cc(C)ccc2c1NC(=O)CN1CCOCC1,?,–,–,–,–,–
Cn1c(SCC(=O)N2CCN(S(=O)(=O)c3ccc(Cl)cc3)CC2)nc2ccccc21,–,–,·,?,·,?
O=C(C1CCC(CNS(=O)(=O)c2ccc(Br)s2)CC1)N1CCN(c2ccc(F)cc2)CC1 (centres undefined),?,–,–,?,–,–
N#Cc1sc2nc3c(c(-c4ccco4)c2c1N)CCCC3,?,?,–,?,–,–
SMILES,Marburg entry inh,HCMV antiviral,Vaccinia Venus,FMDV inh,VACV mCherry inh,Lassa entry inh
COc1ccc(C(=O)C(CN2CCOCC2)c2ccccc2)cc1F (centres undefined),8.91µM,-104.6,12.6µM,?,10µM,?
Cn1ncc(Oc2ccc([N+](=O)[O-])cc2)c(Cl)c1=O,–,-91,–,–,?,–
CCc1ccccc1-n1nnnc1SCC(=O)Nc1cc(C)on1,–,–,–,–,–,–
Cc1ccc(Cl)cc1N1CCN(CCNC(=O)Nc2ccc(Cl)cc2)CC1,?,-90,–,?,–,–
C=Cc1ccc(CSc2nc(-c3ccc(OC)cc3)nc3c2Cc2c(CO)cnc(C)c2O3)cc1,·,–,–,–,–,–
Nc1nc(NCc2ccccc2)nc(NCc2ccccc2)c1[N+](=O)[O-],?,?,–,–,–,–
Cc1ccc(NC(=O)C2CCN(S(=O)(=O)c3ccc4c(c3)NC(=O)C(C)S4)CC2)cc1Cl (centres undefined),·,-99,·,?,·,·
CCN(CC)c1cc(C)c2cc(NC(=O)c3ccccc3F)ccc2n1,–,-79.6,·,–,·,·
CCC[C@H]1[C@@H](NS(=O)(=O)c2c(C)cc(C)cc2C)CC[C@@]23CCCN2C(=O)CCC[C@@H]13,·,–,·,·,·,·
Cc1c(C(=O)N2CCN(Cc3ccc4c(c3)OCO4)CC2)sc2ncnc(N3CCN(c4ccccc4)CC3)c12,·,-86,·,2.5µM,·,·
Nc1cc(=O)[nH]c2c1CCC2,·,·,–,·,–,·
Cc1cc(C(=O)C(C)OC(=O)c2ccc(NC(=O)CC#N)cc2)c(C)n1-c1ccccc1 (centres undefined),?,-63.1,–,15.8µM,?,?
CC1=C[C@@H](COCc2ccccc2)O[C@@]2(C1)C(=O)Nc1cccc(Br)c12,–,·,·,·,·,?
Cc1ccccc1C(=O)Nc1c(C(=O)N(CCN(C)C)Cc2ccco2)oc2ccccc12,·,–,·,–,·,·
O=[N+]([O-])c1ccc(C[n+]2cccc3ccc4cccnc4c32)cc1,?,-96,?,–,?,–
Cc1nn(C)cc1CN1CCCC(C(=O)c2ccc(-c3ccccc3)cc2)C1 (centres undefined),?,-66.1,–,?,–,?
CCOc1ccc(NC(=O)CSc2nnc(CC)c(CC)n2)cc1,·,–,–,–,–,–
COc1cccc(N2CCN(C(=O)c3ccc(CS(=O)c4cccc(Cl)c4)o3)CC2)c1 (centres undefined),·,-69.5,–,–,–,–
N#CC1c2ccccc2C=CN1C(=O)c1ccc(N(CCCl)CCCl)cc1 (centres undefined),·,–,–,–,–,·
COc1ccc2c(c1)c[n+](C)c1c3cc(OC)c(OC)cc3ccc21,·,-96,–,–,–,·
O=C1NC(=O)N(c2ccccc2)C1=O,–,–,–,–,–,–
Cn1c(=O)[nH]c(=O)c2c1nc(N1CCNCC1)n2Cc1ccccc1Cl,·,–,·,–,·,·
COc1ccc(C)cc1NC(=O)CSc1nnc(COc2ccccc2)n1Cc1ccco1,?,–,·,–,·,–
Cc1ccccc1Nc1c(-c2cccnc2)nc2ccc(Cl)cn12,?,–,?,–,–,–
CCCCS(=O)(=O)c1oc(-c2ccc(F)cc2)nc1S(=O)(=O)c1ccccc1,?,-99,–[7.34 µM],32µM,–[7.34 µM],?
NC(c1csc(Nc2cnccn2)n1)C1CCCCC1 (centres undefined),·,-68.4,–,–,–,·
CS(=O)(=O)c1ccc(-c2cccc3c2OC(CNC(=O)c2cc(C4CC4)[nH]n2)C3)cc1 (centres undefined),·,·,–,–,–,·
CN(C)/C(CN1CCN(C=O)CC1)=C1\N=C(c2ccccc2)OC1=O,–,-61,–,–,–,?
